# Source: PMC4336329 (PLoS ONE, 2015)
# About 14,000 (4.5%) of roughly 310,000 compounds showed an effect of 50% or more. The effect is printed as a negative number. Shown is part of a subset that was picked to be rich in strong results.
# Target: human ether-à-go-go-related gene (hERG) potassium channel (human, UniProt Q12809)
# Assay: primary screen, population patch clamp on CHO cells stably expressing hERG; higher = less effect of the substance
# 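Also: peak tail current of the secondary pulse compared with the same well before compound.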
# Sequence of human ether-à-go-go-related gene (hERG) potassium channel (Q12809 whole entry, looked up): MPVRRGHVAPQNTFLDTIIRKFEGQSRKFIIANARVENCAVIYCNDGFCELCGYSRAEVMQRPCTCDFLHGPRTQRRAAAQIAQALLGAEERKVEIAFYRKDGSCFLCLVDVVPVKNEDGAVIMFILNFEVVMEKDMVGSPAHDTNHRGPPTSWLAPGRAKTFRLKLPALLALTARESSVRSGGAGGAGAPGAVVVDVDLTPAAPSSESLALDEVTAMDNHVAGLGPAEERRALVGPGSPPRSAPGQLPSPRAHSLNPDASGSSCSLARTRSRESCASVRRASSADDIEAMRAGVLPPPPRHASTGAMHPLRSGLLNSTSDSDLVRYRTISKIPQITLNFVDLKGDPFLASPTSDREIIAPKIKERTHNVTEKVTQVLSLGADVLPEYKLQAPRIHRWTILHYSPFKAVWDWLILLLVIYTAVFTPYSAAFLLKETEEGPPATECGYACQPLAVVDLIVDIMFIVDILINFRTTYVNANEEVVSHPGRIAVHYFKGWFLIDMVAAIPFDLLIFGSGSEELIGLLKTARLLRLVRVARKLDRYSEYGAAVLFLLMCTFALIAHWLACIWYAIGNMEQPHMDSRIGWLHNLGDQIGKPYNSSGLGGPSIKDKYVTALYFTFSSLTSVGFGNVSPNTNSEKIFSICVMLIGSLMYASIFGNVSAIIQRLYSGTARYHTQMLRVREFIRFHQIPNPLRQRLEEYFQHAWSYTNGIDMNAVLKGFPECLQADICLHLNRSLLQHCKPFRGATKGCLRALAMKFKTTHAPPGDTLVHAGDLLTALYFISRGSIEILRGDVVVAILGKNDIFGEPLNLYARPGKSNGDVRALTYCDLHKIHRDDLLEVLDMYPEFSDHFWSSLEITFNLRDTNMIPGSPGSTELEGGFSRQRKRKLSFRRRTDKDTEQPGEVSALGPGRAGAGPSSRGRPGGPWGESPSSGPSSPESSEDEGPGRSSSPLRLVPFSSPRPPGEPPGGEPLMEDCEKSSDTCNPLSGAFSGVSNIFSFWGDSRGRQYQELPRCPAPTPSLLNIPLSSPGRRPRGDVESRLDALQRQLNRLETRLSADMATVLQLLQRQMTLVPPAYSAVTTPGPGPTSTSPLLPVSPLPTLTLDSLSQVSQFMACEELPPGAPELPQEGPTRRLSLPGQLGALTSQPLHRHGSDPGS
row,Compound,"hERG current change (%, negative = inhibition) at 10uM [%]"
1,COC(=O)Cc1ccc(NC(=S)NCc2ccc(OC)cc2)cc1,-18.2
2,O=C(CCC(=O)N1CCN(S(=O)(=O)c2ccc(Cl)cc2)CC1)NCc1ccccc1,-14.8
3,Cc1ncc(CN2CCN(Cc3ccccc3)C(CCO)C2)s1 (stereo not drawn),1.08
4,Cc1nc2ccc(P(=O)(O)O)cc2s1,16.2
5,COc1ccc(C(=O)Nc2ccc(C(=O)N3CCCC3)cc2)cc1[N+](=O)[O-],-33.2
6,Cc1nonc1C(=O)N/N=C/c1ccc(O)c(O)c1,-29.7
7,CCOCCn1c(CN2CCN(c3ccc(OC)cc3)CC2)nc2c1c(=O)n(C)c(=O)n2C,-41.2
8,CCOc1cc(CN2CCCCC2)ccc1OC,-8.28
9,O=C(N/C(=C/c1ccco1)C(=O)N1CCCCCC1)c1ccccc1,13.2
10,O=C(NC1CCN(Cc2ccc(Cl)cc2Cl)CC1)c1ccccc1,-53.9
11,O=C(COC(=O)c1cccc(S(=O)(=O)NCc2ccccc2)c1)Nc1ccccc1OC(F)F,11.5
12,COc1ccc(CN(CC(=O)NCc2ccccc2)C(=O)c2csnn2)cc1,-26.6
13,CC(/C=C1\SC(=S)N(CCCC(=O)Nc2ccc(C(=O)O)c(O)c2)C1=O)=C\c1ccccc1,7.47
14,CC(=O)c1ccc(OCC(O)CN2CCN(Cc3ccc4c(c3)OCO4)CC2)cc1.Cl (stereo not drawn),-49.8
15,Cc1noc(NC(=O)c2ccccc2C(F)(F)F)c1C#N,-46
16,CCn1c(SCC(=O)Nc2sc3c(c2C#N)CCCC3)nnc1-c1ccncc1,-63.5
17,O=C(c1ccco1)N1CCN(c2c([N+](=O)[O-])nn(-c3ccc(Cl)cc3)[n+]2[O-])CC1,-57.2
18,CCCCN(C(=O)c1cc(CC)c(C)s1)c1c(N)n(CCC)c(=O)[nH]c1=O,-20.8
19,CC(C)Nc1ccc(Nc2ccnc3cc4ccccc4cc23)cc1,-72.7
20,COc1ccc(CNC(=O)CCCNS(=O)(=O)c2cccc3nonc23)cc1,-1.27
21,CN(C)c1ccc(C2CC(=O)NC3=C2C(=O)CC(C)(C)C3)cc1 (stereo not drawn),1.9
22,Cc1ccccc1NCCC(=O)Nc1ccc(F)cc1,-21.4
23,O=C(CON=C1c2ccccc2-c2ccccc21)NC12CC3CC(CC(C3)C1)C2,-7.23
24,CCc1ccc(NCc2ccc(OC)c(Cn3ccnc3)c2)cc1,-10.5
25,COc1cccc2[nH]c3c(N4CCN(Cc5ccc6c(c5)OCO6)CC4)ncnc3c12,-17.3
26,COc1ccc(-c2ccc(SCC(=O)NCc3ccco3)nn2)cc1,-8.73
27,CC(=O)Cn1ncc(N2CCCCC2)c(Cl)c1=O,17.8

row,Compound,"hERG current change (%, negative = inhibition) at 10uM [%]"
1,COc1cc(C(=O)NC2CC(C)(C)CC(C)(C)C2)ccc1OC1CCN(C(C)=O)CC1,6.2
2,CCOc1cc(NS(=O)(=O)c2ccc(NC(C)=O)cc2)c(OCC)cc1NC(=O)C(C)C,10.3
3,CCCc1cc(N2CCN(C(=O)c3ccco3)CC2)n2c(nc3ccccc32)c1C#N,-56.1
4,O=C(O)c1ccc(Cl)c(S(=O)(=O)Nc2ccc(OCc3ccccc3)cc2)c1,7.79
5,O=C(Nc1ccc(N2CCOCC2)cc1)c1cccc(S(=O)(=O)N2CCC(Cc3ccccc3)CC2)c1,2.84
6,Br.CCn1c(=N)n(CC(=O)C(C)(C)C)c2ccccc21,-21.1
7,O=C(COC(=O)/C=C/c1ccc(S(=O)(=O)N2CCOCC2)cc1)NCc1ccc(Cl)cc1,1.35
8,Cc1cc(C(=O)NC2CC(C)(C)Cc3c2cnn3-c2cccc(F)c2)n(C)n1 (stereo not drawn),-32.6
9,CCOC(=O)CNC(=O)CN1CCC(c2nc3ccccc3[nH]2)CC1,13.7
10,Cc1ccc(C(=O)NC(C)c2ccc(-n3ccnc3)cc2)cc1S(=O)(=O)N1CCOCC1 (stereo not drawn),-65.1
11,CC(C)c1ccc(C2NC(=O)NC3=C2CCc2ccccc23)cc1 (stereo not drawn),-33.5
12,Cc1ccc(C2(c3ccc(C)cc3)CC2C(=O)Nc2ccc([N+](=O)[O-])cc2O)cc1 (stereo not drawn),-2.42
13,CC1CC(C)CN(CCCNC(=O)CCC(=O)N2CC(C)Oc3ccccc32)C1 (stereo not drawn),-32.2
14,CN(C)CCSc1nc(-c2ccccc2)nc2c1CCCC2,-51.3
15,CN(C)CCNc1oc(/C=C/c2ccccc2)nc1C#N,-29.2
16,OCCC1CN(Cc2cn[nH]c2C2CCCCC2)CCN1Cc1ccccc1 (stereo not drawn),0.824
17,COCC(C)NC(=O)c1noc2c1CCc1cc(OC)ccc1-2 (stereo not drawn),-25.9
18,COc1ccc2c(c1)cc(C(=O)O)n2C,-6.02
19,COc1cc2[nH]c3c(N4CCN(c5ccccn5)CC4)ncnc3c2cc1OC,13.1
20,COc1ccc(-c2nc(CN3CCC(c4ccccc4)CC3)c(C)o2)cc1OC,-37.7
21,O=C1c2ccccc2C(=O)N1CCSc1ncn[nH]1,19.7
22,COc1ccc(CCNC(=O)c2c(N)n(CCN3CCOCC3)c3nc4ccccc4nc23)cc1,-0.58
23,CSCCC(=O)N(C)CC1CCN(CCc2cccc(C(F)(F)F)c2)CC1,-64.3
24,Cc1ccc(-c2ccc(=O)n(CCC(=O)N3CCC4(CC3)OCCO4)n2)cc1,-64.5
25,CC(C)c1ncc(S(=O)(=O)c2ccc(C(F)(F)F)cn2)c(N)n1,11.6
26,CC1=CC=CC2=N/C(=N\S(=O)(=O)c3ccc(F)cc3F)c3ccccc3CN12,-20.3
27,Cc1ccccc1OCC(O)CN1CCC(C)CC1.Cl (stereo not drawn),-34.1
